Laboratory results published in the supplement of paper PMC6555819.

Experiments:
Experiment in all cases: PBM binding z-score (relative to random genomic background probes); higher = stronger binding; sequences stand for … in GC…GCGATTGACAGCGTAGAATGAAGG
[1] = test system: FXR:RXRa (NR concentration 270 nM, RXRa partner concentration 90 nM)
Procedure, shortened: (§1)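 On custom Agilent 4×180K arrays, double-stranded probes with 34-nt variable regions carried direct-repeat seeds, single-nucleotide variants, half-site ablations or random human genomic background. Ligand-free nuclear receptor dimers were applied for 1 h, and binding was read with antibodies against each partner (one per run). Binding z-scores come from regression-normalized fluorescence, with the random background probes as reference.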

[2] = test system: LXRa:RXRa (NR concentration 270 nM, RXRa partner concentration 90 nM)
Procedure, shortened: as §1

[3] = test system: LXRa homodimer (NR concentration 270 nM)
Procedure, shortened: as §1

[4] = test system: LXRb:RXRa (NR concentration 270 nM, RXRa partner concentration 90 nM)
Procedure, shortened: as §1

[5] = test system: PPARa:RXRa (NR concentration 270 nM, RXRa partner concentration 90 nM)
Procedure, shortened: as §1

[6] = test system: PPARg:RXRa (NR concentration 180 nM, RXRa partner concentration 90 nM)
Procedure, shortened: as §1

[7] = test system: PPARg:RXRa 270nM:90nM, anti-RXR (NR concentration 270 nM, RXRa partner concentration 90 nM)
Procedure, shortened: as §1

[8] = test system: PPARg:RXRa 30nM:10nM, anti-RXR (NR concentration 30 nM, RXRa partner concentration 10 nM)
Procedure, shortened: as §1

[9] = test system: PPARg:RXRa 90nM:30nM, anti-RXR (NR concentration 90 nM, RXRa partner concentration 30 nM)
Procedure, shortened: as §1

[10] = test system: PPARg:RXRa DBDmut IVT, anti-RXR (DBD mutation: RXRa K156A/R161A, NR concentration 270 nM, RXRa partner concentration 90 nM)
Procedure, shortened: as §1

[11] = test system: PPARg:RXRa IVT, anti-PPARg (NR concentration 270 nM, RXRa partner concentration 90 nM)
Procedure, shortened: as §1

[12] = test system: PPARg homodimer (NR concentration 180 nM)
Procedure, shortened: as §1

[13] = test system: PXR:RXRa (NR concentration 270 nM, RXRa partner concentration 90 nM)
Procedure, shortened: as §1

[14] = test system: PXR homodimer (NR concentration 270 nM)
Procedure, shortened: as §1

[15] = test system: RARa:RXR (NR concentration 270 nM, RXRa partner concentration 90 nM)
Procedure, shortened: as §1

[16] = test system: RARa homodimer (NR concentration 270 nM)
Procedure, shortened: as §1

[17] = test system: RARb:RXRa (NR concentration 270 nM, RXRa partner concentration 90 nM)
Procedure, shortened: as §1

[18] = test system: LXRb homodimer (NR concentration 270 nM)
Procedure, shortened: as §1

[19] = test system: PPARg DBDmut IVT, anti-PPARg (DBD mutation: PPARg1 K132A/R137A, NR concentration 270 nM)
Procedure, shortened: as §1

[20] = test system: PPARg DBDmut:RXRa IVT, anti-PPARg (DBD mutation: PPARg1 K132A/R137A, NR concentration 270 nM, RXRa partner concentration 90 nM)
Procedure, shortened: as §1

Sequence	PBM binding z-score [1]	PBM binding z-score [2]	PBM binding z-score [3]	PBM binding z-score [4]	PBM binding z-score [5]	PBM binding z-score [6]	PBM binding z-score [7]	PBM binding z-score [8]	PBM binding z-score [9]	PBM binding z-score [10]	PBM binding z-score [11]	PBM binding z-score [12]	PBM binding z-score [13]	PBM binding z-score [14]	PBM binding z-score [15]	PBM binding z-score [16]	PBM binding z-score [17]	PBM binding z-score [18]	PBM binding z-score [19]	PBM binding z-score [20]
CTATGTAGGTTAAGGGGGGCATTCAGTTTGAAAG	3.22	3.64	1.74	6.04	4.85	8.88	7.37	6.02	7.7	7.45	7	3.9	4.18	8.89	2.96	3.91	3.35			
TCGAGTAGGTTACGGCGGCATTCAGGGATGAAGA	-0.0492	0.356	-0.342	0.0226	1.32	0.838	1.73	1.18	1.43	3.16	2.85	-0.171	-0.0606	-0.885	0.128	-1.2	0.794			
CCATGTAGGTTAAGGGGGTCATTCAGTTTGAAAG	4.98	4.71	3.76	6.22	5.88	7.38	7.13	4.55	6.52	5.55	6.99	4.47	5.83	12.1	5.82	2.79	3.46			
CGAACTAGGTCAAAGGGCAGTGAAAGGCGACGTA	5.16	3.62	-0.00961	2.68			10.2	10.2	11.2	8.19	8.52	2.2	2.96	-0.191	4.78	-0.269	4.31	-0.302	0.155	
CTATGAAGGTTAAGGGGGTCATTCAGTTTGAAAG	5.47	5.4	3.45	6.37	5.65	5.21	6.01	3.46	5.16	3.68	5.15	4.25	6.22	13.8	6.01	2.51	4.05			
TCATATAGGTCAAAGGTGAAAGTCGGTGTGGTAA	7.15	6.06	2.14	5.58			9.8	10.4	11.4	8.06	7.84	3.28	5.31	1.13		1.6	4.89	1.91	2.53	1.77
AGTGAAAGTTCAGGACGAGGTAACGTAAAGCACG	3.78	3.69	1.17	1.94		3.61	4.03	1.48	2.89	-0.565	1.36	1.57		1.41	2.9	0.544	4.14	0.34	0.589	0.759
CTATGTAGGTTAAGGGGGACATTCAGTTTGAAAG	1.22	1.63	0.816	3.58	5.12	8.82	8.59	7.64	9.61	7.33	7.62	2.11	2.48	5.75	1.65	1.11	2.1			
CCGAGTAGGTTACGAAGGGGCATTCAGTGCGAAT	0.672	6.11	-0.15	4.02	1.83	1.04	1.55	-0.292	0.939	4.07	3.33	0.383	2.86	1.4	1.04	0.184	1.56			
TCGACTAGGTTACGGGGGCATTCAGGGATGAAGA	2.94	2.96	1.01	5.58	4.29	6.51	5.97	4.68	5.76	5.37	6.51	2.41	3.59	2.11	3.47	0.467	2.91			
CCGAGTAGGATACGAGGGGGCATTCAGTGCGAAT	0.863	1.35	0.542	3.08	1.75	0.323	1.47	0.0307	1.08	0.37	0.975	0.513	2.31	3.26	1.78	-0.298	0.887			
TCGAGTAGGCTACGGGGGCATTCAGGGATGAAGA	1.68	1.1	-0.259	3.17	2.56	1.6	2.51	1.38	1.8	2.36	3.36	0.299	1.77	0.484	1.43	-0.44	0.961			
TCGAGTAGGTTACGAGGGCATTCAGGGATGAAGA	0.963	1.16	-0.0456	0.518	2.58	3.58	3.11	1.61	2.6	3.87	4.89	0.36	1.43	0.25	1.69	-0.742	1.63			
TCGAGTAGATTACGGGGGCATTCAGGGATGAAGA	1.41	1.87	0.702	4.05	2.53	1.06	2.64	2.04	2.12	2.06	2.81	0.745	2.52	1.38	2.08	0.218	1.37			
CCGAGTAGGTTACAAGGGGGCATTCAGTGCGAAT	2.05	7.37	2.35	6.52	3.41	2.25	3.68	0.773	2.98	4.32	4.29	1.99	4.6	5.19	3	0.759	2.17			
CTATGTAGGTTAAGGGGGTCATTCATTTTGAAAG	4.9	4.91	3.28	6.23	5.9	8.6	7.7	6.27	7.77	7.22	7.67	2.86	5.45	5.06	5.94	1.58	3.38			
